The text below walks through data of PubChem BioAssay (NCI).

Test in all cases: NCI-60 one-dose screen, 48 h (100 = growth as untreated, 0 = no growth, -100 = all killed)
Common to all, as to details: 10 µM unless noted

For assay [1], the system named is NCI-H23 lung.
Assay [2] concerns NCI-H226 lung.
Assay [3] has as its system NCI-H322M lung.
For assay [4], the system named is HOP-62 NSCLC.
In assay [5] the test system is HOP-92 NSCLC.
The subject of assay [6] is NCI-H522 lung.
Assay [7] relates to A549/ATCC NSCLC.
The subject of assay [8] is 786-0 renal.
Assay [9] relates to COLO 205 colon.
Assay [10] relates to NCI-H460 lung.

Several values for one entry are separate records, joined by “and”; a condition that tells them apart may be missing. Identical values can stand only once. Compounds without any hit were thinned out: in the full panel of roughly 83,000, 20% have a hit.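 Values shown are percent growth following 48 h exposure of cells in 96-well plates to a single concentration of compound; below 10 was considered active.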 Activity calls are given as the source filed them.

With `NC(=O)NO`, the growth in [1] is 102% (inactive) and 62.3% (inactive); in assay [2], 106% (inactive) and 74.1% (inactive); in assay [3], 107% (inactive) and 77.1% (inactive); in assay [4], 109% (inactive) and 73.2% (inactive); in assay [5], 101% (inactive) and 60.6% (inactive); in assay [6], 98.7% (inactive) and 82.7% (inactive). Besides, the growth in assay [7] was 94.8% (inactive) and 53.4% (inactive); in [8] it was 103% (inactive) and 59.7% (inactive); in assay [9], 118% (inactive) and 87.4% (inactive).
Regarding `Cc1ccc(S(=O)(=O)Nc2ccc3cc([N+](=O)[O-])ccc3c2[N+](=O)[O-])cc1`, the growth in assay [1] was 65.7% (inactive) and 92.6% (inactive); in assay [2] it was 67.6% (inactive) and 95.5% (inactive); in [3], 93% (inactive) and 93.1% (inactive); in assay [4], 92.7% (inactive) and 95% (inactive); in assay [5] it was 27.9% (inactive) and -8.68% (active); in [6], 54.6% (inactive) and 85.3% (inactive). Also, the growth is 77.7% (inactive) and 91.2% (inactive) in assay [7]; 72.2% (inactive) and 85.9% (inactive) in assay [8]; 106% (inactive) and 96.6% (inactive) in assay [9].
With `O=C(Nc1ccc([N+](=O)[O-])cc1Cl)c1cc(Cl)ccc1O`, the growth in assay [1] was -37.1% (active) and -43.6% (active); in [2], -11.4% (active) and -4.59% (active); in assay [3], -0.032% (active) and -21.1% (active); in assay [4], 4.95% (active) and 9.98% (active); in assay [5], -24.7% (active) and -11.7% (active); in [6], -34.6% (active) and -12.1% (active). In addition, the growth in assay [7] is 2.95% (active) and 18.5% (inactive); in [8], -34.7% (active) and -36.2% (active); in assay [9], -65.9% (active) and -43.8% (active).
For the compound `O=C(Oc1cccc(OC(=O)c2ccccc2)c1)c1ccccc1`, the growth is 94.6% (inactive) and 106% (inactive) in assay [1]; 102% (inactive) and 100% (inactive) in [2]; 101% (inactive) and 97.8% (inactive) in [3]; 90.5% (inactive) and 90% (inactive) in [4]; 73.7% (inactive) and 88.5% (inactive) in assay [5]; 108% (inactive) in assay [6]. Further, the growth is 57.7% (inactive) and 98.9% (inactive) in assay [7]; 90% (inactive) and 95.8% (inactive) in [8]; 101% (inactive) and 104% (inactive) in assay [9].
`CCNC(=O)Nc1ccc(-c2nc3c(c(N4CCOC[C@@H]4C)n2)CCN(C2COC2)C3)cc1`: the growth was 50.8% (inactive) and 20.1% (inactive) in assay [1]; 19.7% (inactive) and -3.42% (active) in [2]; 39.3% (inactive) and 12.1% (inactive) in [3]; 43.3% (inactive) and 0.37% (active) in assay [4]; -6.36% (active) and -16.3% (active) in [5]; 24.1% (inactive) and 6.99% (active) in [6]. The growth in [7] was 44.3% (inactive) and 2.19% (active); in assay [8], 36.6% (inactive) and 5.36% (active); in assay [9], 28.4% (inactive) and 3.31% (active).
Regarding `O=C(/C=C\c1ccnc2ccccc12)c1ccc([N+](=O)[O-])cc1`, the growth in assay [1] is 91.4% (inactive) and 63% (inactive); in assay [2] it was 85.3% (inactive) and 68.5% (inactive); in [3] it was 112% (inactive) and 115% (inactive); in [10], 99.7% (inactive) and 79.8% (inactive); in [5], 78% (inactive) and 58% (inactive); in assay [6], 36.7% (inactive) and 67.7% (inactive). The growth in assay [7] was 91.5% (inactive) and 78.3% (inactive); in [8], 88.8% (inactive) and 81.4% (inactive); in assay [9], 118% (inactive) and 105% (inactive).
For the compound `O=C(CCl)c1ccc2c(c1)Nc1ccccc1S2`, the growth in [1] is 90.7% (inactive) and 94.2% (inactive); in assay [2], 89.4% (inactive) and 91.2% (inactive); in assay [3], 102% (inactive) and 92.7% (inactive); in [10], 110% (inactive) and 105% (inactive); in assay [5], 101% (inactive); in assay [6], 66.1% (inactive) and -35.2% (active). For the same compound, the growth in [7] is 100% (inactive) and 106% (inactive); in [8] it was 63.6% (inactive) and 79.1% (inactive); in [9], 110% (inactive) and 86.7% (inactive).
Regarding `CC(C)Cc1ccc(C(C)C(=O)NCc2ccc(Cn3c(=O)sn(CCCCl)c3=O)cc2)cc1` (centres undefined), the growth in assay [1] is 96.7% (inactive) and -59.1% (active); in [2], 106% (inactive) and 32.6% (inactive); in assay [3], 101% (inactive) and 73.9% (inactive); in assay [4] it was 105% (inactive) and -38.5% (active); in assay [10], 105% (inactive) and 40.2% (inactive); in [5], 105% (inactive) and -77.6% (active). The growth is 101% (inactive) and -20.1% (active) in assay [7]; 101% (inactive) and -71.6% (active) in assay [8]; 66.8% (inactive) and -65% (active) in assay [9].
`CC1CCCc2sc3nc(NNC(=O)c4cnccn4)n(-c4ccccc4)c(=O)c3c21` (centres undefined): the growth in assay [1] is 23.9% (inactive) and 20.2% (inactive); in assay [2] it was -2.24% (active) and -5.33% (active); in assay [3], 15.9% (inactive) and 6.48% (active); in assay [5], 44% (inactive) and 42.3% (inactive); in assay [7] it was 3.51% (active) and 7.07% (active); in assay [8] it was 16.1% (inactive) and 6.45% (active). The growth in assay [9] is 4.98% (active) and -2.77% (active).
